Reference: PubChem BioAssay (NCI)
The panel holds about 79,000 compounds, 15% with a hit somewhere; the sample as a whole holds those more often. A number with no mark means an inactive call. Active and inactive are the calls of the source. Rule as the data show it: active = growth inhibition above about 70%; inactive = the rest.

Experiments:
[1] = NCI Yeast Anticancer Drug Screen. Data for the rad50 strain (AID 155);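 also: 0% = growth of vehicle-only cultures of the same strain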; settings: S. cerevisiae rad50 strain growth inhibition, hits give high values
In short: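 Relative growth inhibition (compound vs vehicle) was measured in yeast with a defined repair-gene alteration.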

[2] = NCI Yeast Anticancer Drug Screen. Data for the mec2-1 strain (AID 157); settings: S. cerevisiae mec2-1 strain, hits give high values
In short: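 Strain: mec2-1 (DNA repair/cell cycle alteration). Compound exposure, then growth measured; inhibition expressed relative to vehicle.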

[3] = NCI Yeast Anticancer Drug Screen. Data for the sgs1 mgt1 strain (AID 161);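 also: 0% = growth of cultures given vehicle only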; settings: S. cerevisiae sgs1 mgt1 strain, hits give high values
In short: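 Read-out: growth inhibition vs vehicle controls. Cells: mutant yeast strain deficient in DNA damage repair.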

[4] = NCI Yeast Anticancer Drug Screen. Data for the cln2 rad14 strain (AID 165);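 also: 0% = growth equal to vehicle treated cultures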; settings: S. cerevisiae cln2 rad14 strain, hits give high values
In short: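 Compounds are applied to the cln2 rad14 yeast strain, and growth is then compared with that of vehicle-treated cultures to give inhibition.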

[5] = NCI Yeast Anticancer Drug Screen. Data for the bub3 strain (AID 167); settings: S. cerevisiae bub3 mutant strain, hits give high values
In short: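 Screening used yeast with an engineered genetic alteration affecting cell cycle control. Compound-exposed cultures were compared with vehicle cultures, and reduced growth was taken as inhibition.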

[6] = NCI Yeast Anticancer Drug Screen. Data for the mlh1 rad18 strain (AID 175); settings: S. cerevisiae mlh1 rad18 strain growth inhibition, hits give high values
In short: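 Read-out is yeast growth inhibition, calculated against vehicle-only controls. The compound was applied to a strain engineered with DNA damage repair alterations.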

[7] = at 5.0 µM (retest, dose inferred, filed as 0.5)
[8] = at 50.0 µM (retest, dose inferred, filed as 5.0)

SMILES	growth inhibition [1, 7]	growth inhibition [1, 8]	growth inhibition ([1]; at 50.0 µM)	growth inhibition [2, 7]	growth inhibition [2, 8]	growth inhibition ([2]; at 50.0 µM)	growth inhibition [3, 7]	growth inhibition [3, 8]	growth inhibition ([3]; at 50.0 µM)	growth inhibition [4, 7] [%]	growth inhibition [4, 8] [%]	growth inhibition ([4]; at 50.0 µM)	growth inhibition [5, 7]	growth inhibition [5, 8]	growth inhibition ([5]; at 50.0 µM)	growth inhibition [6, 7]	growth inhibition [6, 8]	growth inhibition ([6]; at 50.0 µM)
CN(Cc1cc(Br)cc(Br)c1O)Cc1c[nH]c2ccccc12	-1%	8%	68.1%	12%	31%	31.1%	0%	14%	86.4% (active)	-2	0	62.2%	-4%	-1%	40.9%	36%	48%	74.5% (active)
CSc1nc2nn(Cc3ccccc3)cc2c(=O)[nH]1	-6%	22%	-7.95%	10%	19%	-4.85%	9%	21%	2.4%	17	50	-22.8%	27%	47%	-9.9%	20%	39%	11.8%
CN(Cc1ccccc1)CC(O)c1ccc(/C=C/c2ccc(Cl)cc2)cc1 (stereo not given)	55%	66%	86.1% (active)	38%	66%	65.5%	87% (active)	92% (active)	95.9% (active)	52	64	87.6% (active)	68%	82% (active)	69.6%	56%	73% (active)	86.2% (active)
COc1ccccc1NC(=O)/C(=C\N1C(=O)/C(=C/c2cc(OC)c(OC)c(OC)c2)SC1=S)C(C)=O	-11%	9%	46%	-12%	14%	13.4%	-8%	35%	74.2% (active)	-28	7	8.6%	-21%	-12%	27.9%	-39%	25%	49.7%
Nc1nccc2c1ncn2C1C=C(CO)C(O)C1O (stereo not given)	15%	67%	38.5%	3%	90% (active)	45.4%	6%	80% (active)	54.5%	0	26	57.5%	21%	94% (active)	57.1%	18%	89% (active)	-8.5%
ClC(Cl)(Cl)C(NCCN1CCOCC1)c1ccccc1 (stereo not given)	99% (active)	88% (active)	80% (active)	100% (active)	99% (active)	61.7%	100% (active)	98% (active)	84.5% (active)	66	55	78.8% (active)	98% (active)	97% (active)	66.3%	99% (active)	98% (active)	78.7% (active)
C1=C(c2ccccc2)CCc2c1ccc1ccccc21	5%	-8%	-3.45%	-6%	3%	-10.8%	1%	16%	0%	-9	-10	4.35%	7%	10%	16%	-1%	21%	5.7%
OC(CCN1CCCCC1)(Cc1ccccc1)c1cccc(Cl)c1 (stereo not given)	8%	46%	58.1%	4%	40%	26.6%	28%	78% (active)	73.1% (active)	17	52	77.8% (active)	15%	62%	50.9%	17%	64%	60.3%
N#Cc1cccc2c1Sc1ccccc1N2	22%	31%	88.6% (active)	6%	-9%	92.8% (active)	1%	6%	89.2% (active)	-5	-6	90.1% (active)	-26%	6%	91.3% (active)	-7%	7%	60.5%
CCCCCCCC/C=C\CCCCCCCC(=O)OCCCCC	-7%	2%	15.6%	-5%	0%	13.8%	-2%	18%	17.2%	-8	-10	60.8%	-6%	-8%	40.5%	15%	11%	33.6%
